Compound activity from PubChem.
miR122 inh: miR-122 Renilla sensor signal increase in Huh7, primary screen, miR-122 inhibitor project, cell-based, single point, plate reader; Huh7 miR-122 Renilla luciferase sensor, 48 h; neutral wells = 0, positive control = 100; activation (reporter increase), % at 12.5 µM; 0.3% of 340,000 active; AID 602342, 2012;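 active = mean replicate activation score at least 90 and every replicate individually at or above 90; inconclusive = only one of the two criteria met; inactive = neither criterion met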;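 also: higher luciferase means less miR-122 activity so hits act as miR-122 inhibitors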
Env fusion inh: inhibitors of HIV-1 Env-driven cell-cell fusion, primary screen, HeLa-JRFL effector, CEM21 target cells, luciferase | inhibition, % at 12.3 µM | 1.1% of 360,000 active | AID 651610, 2012;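 active = mean replicate inhibition score of at least 50 and every replicate individually at or above 50; inconclusive = only one of the two criteria met; inactive = mean below 50 and not all replicates reaching 50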;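 also: 0% = plate neutral controls and 100% = maraviroc near 300 nM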
Wnt bcat act: Wnt/beta-catenin pathway activators, primary screen, cell-based, plate reader, single point; 1.2% of 300,000 active; activation, % at 9.35 µM; Wnt/beta-catenin reporter cell assay, activator; in the data active = activation above about 30%, passing the limit was not always enough; inconclusive = no clear call, values can overlap the other calls;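 also: 0% = neutral control wells and 100% = positive control wells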
MITF act: activators of MITF-driven TRPM1 promoter reporter, primary screen, cell-based, SK-MEL-5, luciferase, single point; SK-MEL-5 TRPM1-promoter luciferase, 24 h; % of positive control, neutral wells = 0; activation, % at 12.5 µM; 0.75% of 300,000 active;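 active = mean activation of at least 80% with every replicate also reaching 80%; inconclusive = mean reaches 80% but some replicate falls short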;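 also: 0% = neutral control wells and 100% = parthenolide positive control wells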
esBAF inh: Bmi1 luciferase reporter increase in mESCs, primary screen, esBAF inhibitor project, mouse ES cells, Bmi1 luciferase knock-in, single point | AID 602393, 2012 | 2% of 350,000 active | reporter increase, % at 12.5 µM | 24 h; 100% = twice the neutral-well signal; in the data active = activation above about 40%; inconclusive = no clear call, values can overlap the other calls;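 also: 0% = median of the plate's neutral control wells and 100% = double that signal; a rise in the Bmi1 reporter signal indicates esBAF inhibition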
An asterisk follows results filed as active; ? = inconclusive; / = no result given; [ ] = dose if it differs, or a comment. Shown are actives, neighbours in structure and some others; about 3.4% of the full set was active somewhere.

SMILES | miR122 inh | Env fusion inh | Wnt bcat act | MITF act | esBAF inh
O=C(Nc1ccc2ccccc2c1)c1ccccc1Cl | -5 | -208 | 44* | / | -5
O=C(CSc1cn(Cc2ccccc2)c2ccccc12)N1CCOCC1 | -3 | 39 | 18 | 52 | 79*
COc1ccc(/C=C/c2noc(-c3ccccc3O)n2)cc1 | -2 | -37 | / | 98* | /
CCCCCCSc1nsc(NC(C)=O)n1 | / | / | / | 67 | 60*
CC(C)CC#Cc1ccc2c(c1)O[C@H](CN(C)S(=O)(=O)c1cccc(F)c1)[C@@H](C)CN([C@H](C)CO)S2(=O)=O | 20[16.7 µM] | 26[16.7 µM] | / | / | 0
O=c1[nH]c2ccccc2nc1-c1cccs1 | -1 | -120 | 43* | / | 68*
C[C@@H]1CN([C@@H](C)CO)C(=O)c2cccc(NC(=O)Nc3ccc(F)cc3)c2O[C@H]1CN(C)Cc1ccccc1 | 10[16.7 µM] | 14[16.7 µM] | / | / | 0
N#CC(=C1CCCC1)c1nc(-c2cc3ccccc3oc2=O)cs1 | / | / | 19 | 88* | 108*
Cc1oc(-c2ccccc2F)nc1CS(=O)CC(=O)NCc1ccc2c(c1)OCO2 (stereo unspecified) | 6 | -1 | 43* | / | -9
Nc1c(S(=O)(=O)c2cccs2)c2nc3ccccc3nc2n1CCc1ccccc1 | / | 81* | / | / | /
COc1cc(NC(=O)c2ccccc2-n2cnnn2)cc(OC)c1 | -6 | -3 | -3 | 1 | 0
COc1ccccc1C(=O)Nc1ccncc1 | -12 | -260 | 1 | 3 | -3
Clc1ccc(-c2nnc(N3CCCC3)nn2)cc1 | -10 | -51 | 35* | / | -26
COc1ccc(CN=C2NN=C(c3ccc(Cl)cc3)CS2)cc1 | / | -12 | 1 | 20 | /
O=C(Cc1cccs1)NCc1cccc(Cl)c1 | 2 | -92 | 8 | 61 | 50*
CCOC(=O)c1ccc(S(=O)(=O)NCCNCc2ccccc2)cc1 | -13 | 0 | 39* | 2 | -4
CC(OC(=O)c1ccco1)C(=O)Nc1nc(-c2ccccc2)cs1 (stereo unspecified) | / | -47 | 7 | 89* | 48*
C[C@H]1CN([C@@H](C)CO)C(=O)c2ccccc2-c2ccccc2CO[C@@H]1CN(C)C(=O)Nc1cccc(C(F)(F)F)c1 | / | 59*[16.7 µM] | / | / | 1
Cc1cccc(-n2ncc3c(N4CCCC4)ncnc32)c1 | 0 | -192 | 14 | 52 | -38
Cc1ccc(NCCC(=O)c2cccs2)cc1 | -2 | -9 | 0 | 72 | 64*
C[C@@H]1CN([C@@H](C)CO)S(=O)(=O)c2ccc(-c3ccccc3)cc2O[C@@H]1CN(C)Cc1ccccc1 | 8[16.7 µM] | 52[16.7 µM] | / | / | 1
CC(=O)Nc1cccc(NC(=O)CCCC(=O)O)c1 | 0 | -149 | 40* | 3 | -1
O=C(O)c1cccc(Nc2ccnc(Nc3cccc(C(=O)O)c3)n2)c1 | 1 | 59* | -1 | -27 | -74
COc1ccc(S(=O)(=O)N[C@@H]2CC[C@H](CCn3cc(-c4ccccc4F)nn3)O[C@@H]2CO)cc1 | / | -13[16.7 µM] | / | / | 7
C[C@@H]1CN([C@H](C)CO)C(=O)c2cccc(NC(=O)C3CCOCC3)c2O[C@@H]1CN(C)S(=O)(=O)c1cccs1 | 1[16.7 µM] | / | / | / | 1
SMILES | miR122 inh | Env fusion inh | Wnt bcat act | MITF act | esBAF inh
O=C(N[C@@H]1CC[C@@H](CCNS(=O)(=O)Cc2ccccc2)O[C@@H]1CO)c1cnccn1 | -1[16.7 µM] | 1[16.7 µM] | / | / | 3
CCOC(=O)c1oc2cccc(O)c2c1C | -16 | -263 | / | / | 48*
O=C(Nc1ccc(N2CCCCC2)cc1)c1ccc(F)cc1F | -5 | -159 | 44* | 22 | -29
Cc1cc(C)cc(Oc2cc(NC(=O)c3cn(C)nc3C)cc([N+](=O)[O-])c2)c1 | -1 | 59* | / | -6 | 4
CO[C@@H](CN(C)S(=O)(=O)c1ccc(Cl)cc1)[C@H](C)CN(C(=O)Nc1ccccc1F)[C@H](C)CO | / | / | / | / | 16
COc1cc(NS(=O)(=O)c2ccc(NC(=S)NC(=O)c3ccco3)cc2)nc(OC)n1 | 243* | 2 | 2 | 4 | 0
O=C(Nc1ccccc1Cl)c1ccccc1CC(O)(c1ccccc1)c1ccccc1 | / | 93* | -3 | / | /
CCC(=O)N(C)C[C@@H]1Oc2ncc(-c3ccc(F)cc3)cc2C(=O)N([C@@H](C)CO)C[C@H]1C | -4[16.7 µM] | 5[16.7 µM] | / | / | 5
CCC(=O)Nc1ccc2nc(C3CC3)n(Cc3ccccc3)c(=O)c2c1 | -2 | / | / | ? | /
COC(=O)CN1C(c2cccc(Cl)c2)=Nc2ccc(Cl)cc2C1c1ccccc1 (stereo unspecified) | / | 56* | -3 | -2 | /
O=C(Nc1ccc(S(=O)(=O)NCc2ccccc2)cc1)Nc1ccc2c(c1)OCO2 | 243* | / | -1 | 50 | 34
NC(=O)c1sc2nc(-c3ccccc3)ccc2c1N | -9 | 51 | 2 | 27 | 77*
Cc1noc(C)c1NC(=O)Nc1ccc2c(c1)C(=O)N([C@H](C)CO)C[C@H](C)[C@H](CN(C)S(=O)(=O)c1ccc(Cl)cc1)OCCCC[C@H](C)O2 | -8[16.7 µM] | -89[16.7 µM] | / | / | -2
CCCCc1ccc(NC(=O)COCC)cc1 | -1 | / | / | / | 33
CCCCc1nc2cc(C(=O)N3CCCC(OCCC)C3)ccc2o1 (stereo unspecified) | 0 | -21 | 19 | ? | 64*
CC[C@@]12C(=O)N(c3ccccc3)C(=O)N1[C@H](c1cccc(C)c1)[C@@H]1C(=O)N(Cc3ccccc3)C(=O)[C@@H]12 | -5 | 88* | -1 | -3 | 1
Nc1nc(Nc2ccc(Cl)cc2)nc(NCc2ccco2)c1[N+](=O)[O-] | 1 | 59* | -2 | / | /
Cc1[nH]c2ccc(F)cc2c1CCN1C(=O)OC(C)(C)C1(C)O (stereo unspecified) | -4 | 3 | 39* | 9 | -3
CCOC(=O)c1sc(=NC(=O)COc2ccccc2)n(C)c1C | -9 | -22 | 14 | 24 | 19
CC1=C(C(=O)OCc2ccc3c(c2)OCO3)C(c2ccc(O)c([N+](=O)[O-])c2)NC(=O)N1 (stereo unspecified) | / | 49 | -14 | 5 | /
CN1c2ccc(C3=CCCCC3)cc2[C@@H]2[C@@H](CCN2C(=O)Nc2ccc(F)cc2)[C@@H]1CO | 5[16.7 µM] | / | / | / | -1
O=C(C[C@@H]1C[C@H]2c3cc(NC(=O)NC4CCCC4)ccc3O[C@H]2[C@H](CO)O1)NCc1cccc(F)c1 | 2[16.7 µM] | -4[16.7 µM] | / | / | 3
O=C(N/N=C/c1ccco1)C1CC1c1ccccc1 (stereo unspecified) | / | -11 | / | -2 | /
Cc1noc(C)c1NC(=O)Nc1ccc2c(c1)C(=O)N([C@@H](C)CO)C[C@@H](C)[C@H](CN(C)S(=O)(=O)c1cccs1)O2 | -6[16.7 µM] | / | / | / | 4
O=C(COc1cc(O)c2c(=O)cc(-c3ccccc3)oc2c1)c1ccccc1 | 1 | / | / | 25 | 27
CCOCCCNC(=S)N1CCN(c2nc(-c3ccc(F)cc3)cs2)CC1 | -8 | ? | -8 | -15 | 1
